According to the supplement of paper PMC13392028:
Over roughly 4,100 sequences, “RBNS R-value (6-mer enrichment in protein-bound RNA vs input library)” has its median near 0.96; the highest 2% begin near 2.4. The full list was thinned out, with the highest values kept by preference.

Test system: PyIESI-1 RRM domain (Plasmodium yoelii PY17X_0911200 aa 795-956, GST fusion)
Test: RBNS R-value (6-mer enrichment in protein-bound RNA vs input library) (ratio); higher = stronger binding preference; the methods of the paper give 50 / 100 / 500 nM protein instead
In short: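 Purified GST-tagged RNA-recognition-motif regions, from orthologues in three Plasmodium species expressed in E. coli, were bound at room temperature to a random 40-mer in vitro transcribed RNA library and captured on glutathione magnetic agarose beads. Bound RNA and input were reverse transcribed and MiSeq-sequenced, with 6-mers counted from one replicate. Enrichment in bound RNA over input is reported as the R-value, calculated with the Burge lab pipeline.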

| Sequence | RBNS R-value (protein concentration: 250 nM) | RBNS R-value (protein concentration: 500 nM) | RBNS R-value (protein concentration: 1000 nM) |
| --- | --- | --- | --- |
| CAUGAG | 0.978 | 0.984 | 0.979 |
| AUUUGA | 2.85 | 2.67 | 2.75 |
| AUGAUU | 7.34 | 6.63 | 6.94 |
| UUGAUU | 7.23 | 6.65 | 6.84 |
| AAUGAA | 1.03 | 1.02 | 1.02 |
| UGAUUU | 7.9 | 7.06 | 7.22 |
| CAAGGC | 0.956 | 0.935 | 0.949 |
| GUGAAU | 0.995 | 1 | 0.944 |
| CACGAU | 1.8 | 1.82 | 1.95 |
| CAUUAC | 0.471 | 0.51 | 0.491 |
| GGAUAU | 0.856 | 0.872 | 0.845 |
| CGAAUG | 1.41 | 1.37 | 1.35 |
| UGAUAC | 3.65 | 3.59 | 3.96 |
| AGAUUC | 1.47 | 1.49 | 1.58 |
| GCAGUG | 1.11 | 1.14 | 1.12 |
| UGGGUA | 0.987 | 1.02 | 0.989 |
| UAUACC | 0.57 | 0.601 | 0.592 |

| Sequence | RBNS R-value (protein concentration: 250 nM) | RBNS R-value (protein concentration: 500 nM) | RBNS R-value (protein concentration: 1000 nM) |
| --- | --- | --- | --- |
| GGAUGA | 1.75 | 1.71 | 1.69 |
| AGAUCU | 0.946 | 0.924 | 0.93 |
| AUUCGG | 1.21 | 1.23 | 1.22 |
| CAGAUG | 1.85 | 1.83 | 1.93 |
| AGUGAU | 3.53 | 3.36 | 3.56 |
| UGUUUC | 0.901 | 0.972 | 0.97 |
| CAUGUU | 0.726 | 0.757 | 0.737 |
| ACUCUC | 0.893 | 0.906 | 0.906 |
| GACUCG | 1.11 | 1.13 | 1.07 |
| GUGGAG | 0.967 | 0.977 | 0.96 |
| GAAUGC | 1.17 | 1.18 | 1.17 |
| UCACCA | 0.862 | 0.849 | 0.9 |
| GUGGCG | 0.953 | 0.954 | 0.937 |
| CCUGAU | 4.76 | 4.47 | 4.65 |
| GACGAG | 1.19 | 1.18 | 1.13 |
| AGUCCU | 0.811 | 0.839 | 0.826 |
